# From PubChem
# Rows were chosen to be rich in hits. Some 3.5% of all compounds tested hit in one or more screens of this group.
# FBW7 activator = activators of human E3 ligase FBW7. AlphaScreen FBW7–phospho-cyclin E peptide binding, activator screen. normalized activity (activation), % at 26.1 µM. 650,000 compounds, 0.13% hits. AID 1259310; in the data active = normalized activity above about 1.9%;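 note: purified mutant Fbw7 with reduced substrate affinity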
# GPR151 activ = activates the human receptor GPR151 | AID 1508602 | 650,000 compounds, 1% hits | PathHunter beta-arrestin GPR151 cells, luminescence | activation, % at 11.2 µM; in the data active = activation above about 4.9%;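 note: 0% = median of compound wells and 100% = cells with positive control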
# Target sequence (Q8TDV0 whole entry, looked up): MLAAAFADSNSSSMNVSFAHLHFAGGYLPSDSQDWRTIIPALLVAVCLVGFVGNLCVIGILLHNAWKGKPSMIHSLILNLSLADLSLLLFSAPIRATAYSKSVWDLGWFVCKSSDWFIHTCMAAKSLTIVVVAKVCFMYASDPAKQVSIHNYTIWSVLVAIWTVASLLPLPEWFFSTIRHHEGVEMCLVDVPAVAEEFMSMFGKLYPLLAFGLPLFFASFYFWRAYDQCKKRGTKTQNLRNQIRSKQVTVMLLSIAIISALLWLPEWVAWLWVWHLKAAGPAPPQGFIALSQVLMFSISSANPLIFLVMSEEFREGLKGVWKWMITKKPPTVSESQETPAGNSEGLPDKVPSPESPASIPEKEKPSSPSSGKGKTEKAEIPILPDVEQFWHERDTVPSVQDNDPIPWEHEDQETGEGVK
# TEAD-YAP block = TEAD-YAP interaction inhibition | inhibition, % at 9.12 µM | HEK-TIYL cells, TEAD-Gal4/YAP UAS-luciferase luminescence | 640,000 compounds, 1.4% hits; in the data active = inhibition above about 32%;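 note: 0% = median of test compound wells and 100% = reference inhibitor wells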
# MITF primary = blocks human microphthalmia-associated transcription factor; 650,000 compounds, 0.91% hits; AlphaScreen MITF homodimerization, bead proximity signal; inhibition, % at 2.6 µM; O75030; in the data active = inhibition above about 50%;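 note: 0% = vehicle wells with protein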
# MITF inh conf = confirmation of human MITF inhibitors | shares compounds with MITF primary | AlphaScreen MITF homodimerization, biotin/His-MITF beads | inhibition, % at 2.6 µM | 4,700 compounds, 16% hits | AID 1259372;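 active = inhibition above a cutoff derived from the DMSO control wells, cut at about 28% in these data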;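 note: 0% = MITF dimer wells with DMSO only; inhibitors lower the bead chemiluminescence by keeping MITF from dimerizing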
# AlphaScreen DR = optically interferes with AlphaScreen signal in dose response | shares compounds with MITF primary | AlphaScreen optical interference counterscreen, cell-free | IC50, µM | 480 compounds, 6% hits | AID 1259373; call rule not given here
# AS interf ctr = optically interferes with AlphaScreen signal. shares compounds with MITF primary. LysRS AlphaScreen counterscreen, signal interference, triplicate. inhibition, % at 2.6 µM. 4,700 compounds, 7.6% hits;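 active = inhibition above a cutoff derived from the DMSO control wells, cut at about 30% in these data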
# Starred values were filed as active, the others as inactive; · = no result given.
SMILES,FBW7 activator,GPR151 activ,TEAD-YAP block,MITF primary,MITF inh conf,AS interf ctr,others
CCOc1ccc(-c2noc(CCC(=O)NC)n2)cc1OC,0,0,-15,-1,·,·,
CCCc1ccc(-c2nc(CCC)no2)cc1,0,0,-14,13,·,·,
Cc1cc(C)cc(OCC(=O)OCc2c(C)noc2C)c1,0,2,-1,9,·,·,
C=CCNCC(O)COc1cc(Cl)ccc1Cl (stereo unspecified),0,1,4,53*,-11,-3,
COc1ccc(CN2CCN(Cc3ccc(OC)c(OC)c3)CC2)cc1,0,0,18,74*,-8,-2,
CCC(C)N1CCN(CC2CC3C=CC2C3)CC1 (stereo unspecified),0,0,-8,73*,-3,1,
CC(C(=O)N1CCCCC1)N(C)CC(=O)Nc1cccc(F)c1 (stereo unspecified),1,1,8,64*,12,7,
Cc1cc(C)c2cc(C#N)c(N3CCCN(C(=O)CCC(=O)O)CC3)nc2c1,0,1,-7,6,·,·,
O=C(NC(Cc1c[nH]c2ccccc12)C(=O)Nc1ccccc1)Oc1ccccc1 (stereo unspecified),0,1,10,6,·,·,
O=C(O)c1nsnc1C(O)C(O)C(=O)O (stereo unspecified),0,-1,-1,68*,-7,1,
Cc1ccc([N+](=O)[O-])c(OCCN2CCN(Cc3ccccc3)CC2)c1,0,0,8,63*,13,8,
O=C(CCC1(Cc2cccs2)CCC(=O)N1)NCc1ccc2nsnc2c1 (stereo unspecified),0,-1,0,6,·,·,
CC(/C=N/NC(=O)CN1CCN(C)CC1)=C\c1ccccc1,1,0,9,73*,3,-5,
Cc1cc(C2=NNC(=NCc3ccccc3)SC2)c(C)n1C,1,-1,1,7,·,·,
Cc1ccc(C2=NC(c3c(F)cccc3Cl)NC(c3ccccc3O)C2)cc1 (stereo unspecified),0,-1,-67,-2,·,·,
CCOC(=O)CN1C(=O)CC(c2ccc(OC(C)C)cc2)C1=O (stereo unspecified),0,1,5,10,·,·,
COc1ccccc1NS(=O)(=O)c1cccc(NC(=O)NC2(C(F)(F)F)Oc3ccc(Cl)cc3O2)c1 (stereo unspecified),0,0,-7,68*,-14,4,
O=C(c1cccc(F)c1)N1CCN(Cc2cccnc2)CC1,0,0,-3,87*,-4,0,
COc1ccccc1/C=C/CN1CCc2nnc(CNC(=O)CCc3cccnc3)n2CC1,0,1,-3,1,·,·,
COc1ccc([C@@H]2C[C@H](C(=O)NCC3CCCO3)N(C)S(=O)(=O)N2)cc1 (stereo partly specified),0,1,6,2,·,·,
COc1ccccc1N1C(=O)c2cccc3c(N(C)CCO)ccc(c23)C1=O,0,-1,2,74*,-1,1,
CCn1nnnc1-c1ccc(OC)c(S(=O)(=O)Nc2ccc(Cl)cc2)c1,0,0,8,10,·,·,
NC(=O)c1c(NC(=O)c2ccccc2)sc2c1CCCCC2,0,1,-12,12,·,·,
COC(=O)c1ccc(CN2CCN(C/C=C/c3ccc(OC)cc3)CCC2=O)cc1,0,0,5,14,·,·,
COc1cccc(C(=O)N2CCN(C(=O)c3cccc(Cl)c3)CC2)c1,0,0,16,22,·,·,
SMILES,FBW7 activator,GPR151 activ,TEAD-YAP block,MITF primary,MITF inh conf,AS interf ctr,others
COc1ccc(C2C(C(=O)Nc3ccc(C)cc3)=C(C)Nc3ncnn32)cc1OC (stereo unspecified),0,1,-11,69*,7,12,
Fc1ccc(CNCc2ccccc2)cc1,0,1,-3,27,·,·,
c1ccc2c(c1)ncn2CC1CCN(Cc2cn3ccccc3n2)CC1,0,3,12,89*,29*,17,AlphaScreen DR=>6.5
CCOC(=O)C(=O)Cc1ccc2ccccc2n1,0,-1,-3,53*,5,-6,
CC(C)(C)NC(=O)COC(=O)c1cnc(Cl)c(Cl)c1,0,-2,9,22,·,·,
CCN(CCN(C)C)Cc1ccc(Cl)c(Cl)c1,0,1,-5,54*,3,-5,
COc1ccc(Br)c(C(=O)N/C(=C/c2cccc([N+](=O)[O-])c2)C(=O)Nc2cc(Cl)ccc2C)c1,0,0,10,-7,·,·,
CCn1c2ccccc2c2cc(CN3CCN(Cc4cc(OC)c(OC)cc4[N+](=O)[O-])CC3)ccc21,0,1,5,82*,3,21,
CCCCNc1nc2ccccc2c2nc(-c3ccncc3)nn12,0,0,-4,-5,·,·,
O=C1NC(=S)NC(=O)C1=Cc1cn(-c2ccccc2)nc1-c1ccc2c(c1)OCCO2,0,0,-67,5,·,·,
Cc1c(C(=O)N2CCCC(C)C2)sc2ncn(Cc3ccccc3F)c(=O)c12 (stereo unspecified),0,-1,-1,-3,·,·,
Cc1noc(C)c1C(=O)NC1=NCCS1,0,-1,-2,57*,6,8,
COCCNc1nnc(SCC(=O)c2ccc3c(c2)NC(=O)CO3)s1,0,1,5,3,·,·,
COc1ccc(/C=N/N(C)c2cnc3ccccc3n2)c(OC)c1OC,1,0,-29,-31,·,·,
CCC(=O)NC(=S)Nc1cccc(F)c1,0,-1,-1,10,·,·,
Fc1ccc(CN2CCN(Cc3ccc4c(c3)OCO4)CC2)c(F)c1,0,-1,0,61*,0,6,
O=C1O/C(=C/Br)CC[C@@H]1c1cccc2ccccc12,·,0,·,-6,·,·,
CCNCC(=O)c1[nH]c(C)c(C(C)=O)c1C,0,0,6,51*,-4,-4,
O=c1[nH]c2ccccc2n1CCCN1CCCCC1,0,1,-2,-5,·,·,
O=C(CCC(=O)Nc1ccc(F)cc1)N/N=C/c1ccccc1Cl,0,-1,9,5,·,·,
COC(=O)CCN1CCN(S(=O)(=O)c2ccc(OC)cc2)CC1,0,0,5,60*,-9,-4,
Cc1ccc(OCCN2CCN(C)CC2)c([N+](=O)[O-])c1,0,2,-10,76*,-9,0,
FC(F)SCc1ccc(CNC2CCN(Cc3ccccc3)CC2)o1,0,1,1,54*,15,19,
CCCC(=O)Nc1ccc(OC)c(Cl)c1,0,-3,-2,16,·,·,
CS(=O)(=O)c1ccccc1C(=O)Nc1nc(-c2ccccn2)cs1,-2,1,19,57*,38*,100*,
CCn1c2ccccc2c2cc(CN3CCN(C(=O)c4ccc(F)cc4)CC3)ccc21,0,4,-14,55*,5,7,
OCCN1CCN(Cc2cc(Br)cs2)CC1,0,0,-5,73*,-1,-1,
Oc1ccc(CCNc2cc(-c3cccs3)ncn2)cc1,0,3,-18,59*,44*,4,AlphaScreen DR=>6.7
